Source: PubChem BioAssay (NCI)
This is part of a sample that, as a whole, favours compounds with a hit. Of some 83,000 tested, about 20% had one in any assay.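 The test compound was applied at a single concentration to cells in 96-well plates for 48 hours, and percent growth was recorded.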 Active and inactive are the calls of the source. The calls were made as follows: active = growth percent below 10; inactive = the rest.

Legend:
Assay in all cases: NCI-60 one-dose screen, 48 h (100 = growth as untreated, 0 = no growth, -100 = all killed)
Settings in all cases: 10 µM unless noted
T-47D breast = test system: T-47D breast
BT-549 breast = test system: BT-549 breast
MDA-MB-435 melanoma = test system: MDA-MB-435 melanoma
SW-620 colon = test system: SW-620 colon
MCF7 breast = test system: MCF7 breast
HCT-116 colon = test system: HCT-116 colon
HCC-2998 colon = test system: HCC-2998 colon
KM12 colon = test system: KM12 colon

Measured: growth

CCCC(OC(C)=O)c1ccc2c(c1)OCO2 (stereo not given)
inactive: T-47D breast 100% | BT-549 breast 110% | MDA-MB-435 melanoma 106% | SW-620 colon 109% | MCF7 breast 95.8% | HCT-116 colon 108% | HCC-2998 colon 98% | KM12 colon 106%

Clc1ccc(-c2noc(/C=C\c3ccccc3)n2)cc1
inactive: T-47D breast 89% | BT-549 breast 102% | MDA-MB-435 melanoma 92.7% | SW-620 colon 110% | MCF7 breast 74.4% | HCT-116 colon 102% | HCC-2998 colon 95.2% | KM12 colon 100%

CCOC(=O)c1cc(Cl)c(O)c(Cl)c1
inactive: T-47D breast 118% | BT-549 breast 105% | MDA-MB-435 melanoma 126% | SW-620 colon 109% | MCF7 breast 98.1% | HCT-116 colon 102% | HCC-2998 colon 112% | KM12 colon 108%

CC1(C)C2CCC1(C)C1(C2)OCCS1 (stereo not given)
inactive: T-47D breast 93.9% | BT-549 breast 88.3% | MDA-MB-435 melanoma 99.6% | SW-620 colon 100% | MCF7 breast 88.9% | HCT-116 colon 110% | HCC-2998 colon 101% | KM12 colon 102%

CCOC(=O)c1c(C)[nH]c(C)c1C=O
inactive: T-47D breast 82% | BT-549 breast 95.8% | MDA-MB-435 melanoma 105% | SW-620 colon 97.9% | MCF7 breast 89.1% | HCT-116 colon 101% | HCC-2998 colon 92.9% | KM12 colon 104%

O=S(=O)(c1ccc(NC(=S)NCc2cccnc2)cc1)N1CCCCC1
inactive: T-47D breast 32.9% | BT-549 breast 73.4% | MDA-MB-435 melanoma 36.2% | SW-620 colon 32.7% | MCF7 breast 54.7% | HCT-116 colon 26.2% | HCC-2998 colon 71.6% | KM12 colon 51.7%

C=C1C(=O)C2CCN1CC2
inactive: T-47D breast 98% | BT-549 breast 96.9% | MDA-MB-435 melanoma 93.7% | SW-620 colon 67.2% | MCF7 breast 94.3% | HCT-116 colon 56.4% | HCC-2998 colon 106% | KM12 colon 102%

CCC(/C=C\C(C)=O)CC
inactive: T-47D breast 101% | BT-549 breast 103% | MDA-MB-435 melanoma 100% | SW-620 colon 99% | MCF7 breast 105% | HCT-116 colon 97.3% | HCC-2998 colon 106% | KM12 colon 105%

CC(C)OCC(CCl)OC(=O)Nc1ccccc1 (stereo not given)
inactive: T-47D breast 100% | BT-549 breast 110% | MDA-MB-435 melanoma 107% | SW-620 colon 112% | MCF7 breast 96.9% | HCT-116 colon 108% | HCC-2998 colon 95.6% | KM12 colon 96.6%

CCOC(=O)CNC
inactive: T-47D breast 97.2% | BT-549 breast 109% | MDA-MB-435 melanoma 98.7% | SW-620 colon 98.2% | MCF7 breast 93.8% | HCT-116 colon 108% | HCC-2998 colon 96% | KM12 colon 107%

O=C(Nc1ccccc1)c1ccco1
inactive: T-47D breast 103% | BT-549 breast 98.1% | MDA-MB-435 melanoma 109% | SW-620 colon 104% | MCF7 breast 95.5% | HCT-116 colon 92.3% | HCC-2998 colon 84% | KM12 colon 117%

CC(=O)C1C(=O)C(=O)N(c2cccc([N+](=O)[O-])c2)C1=O (stereo not given)
inactive: T-47D breast 101% | BT-549 breast 109% | MDA-MB-435 melanoma 104% | SW-620 colon 111% | MCF7 breast 94.3% | HCT-116 colon 109% | HCC-2998 colon 85.9% | KM12 colon 112%

CC12CCC3c4ccc(O)cc4CCC3C1CCC2=O (stereo not given)
inactive: T-47D breast 103% | BT-549 breast 89.2% | MDA-MB-435 melanoma 112% | SW-620 colon 110% | MCF7 breast 128% | HCT-116 colon 95.3% | HCC-2998 colon 102% | KM12 colon 109%

S=C(NCc1ccccc1)N1CCC(CCCC2CCN(C(=S)NCc3ccccc3)CC2)CC1
inactive: T-47D breast 71.8% | BT-549 breast 98.2% | MDA-MB-435 melanoma 101% | SW-620 colon 108% | MCF7 breast 82.3% | HCT-116 colon 85.5% | HCC-2998 colon 123% | KM12 colon 95.9%

C[n+]1c(/C=C\C=C\N2CCCCC2)sc2ccccc21
inactive: SW-620 colon 12.5% | HCC-2998 colon 14%
active: T-47D breast 5.32% | BT-549 breast 1.35% | MDA-MB-435 melanoma -1.72% | MCF7 breast 4.75% | HCT-116 colon -24.5% | KM12 colon -11%

CCOS(=O)(=O)c1ccc([N+](=O)[O-])cc1
inactive: T-47D breast 101% | BT-549 breast 111% | MDA-MB-435 melanoma 107% | SW-620 colon 119% | MCF7 breast 103% | HCT-116 colon 106% | HCC-2998 colon 104% | KM12 colon 108%

O=C(OCc1ccccc1)n1nnc2ccccc21
inactive: T-47D breast 106% | BT-549 breast 100% | MDA-MB-435 melanoma 101% | SW-620 colon 107% | MCF7 breast 97.3% | HCT-116 colon 98.1% | HCC-2998 colon 103% | KM12 colon 107%

O=C(O)c1ccccc1Cc1ccc2c(c1)CCCC2
inactive: T-47D breast 113% | BT-549 breast 106% | MDA-MB-435 melanoma 115% | SW-620 colon 99.5% | MCF7 breast 91.7% | HCT-116 colon 104% | HCC-2998 colon 115% | KM12 colon 113%

CS(=O)CC(=N\O)/C(CS(C)=O)=N\O (stereo not given)
inactive: T-47D breast 108% | BT-549 breast 106% | MDA-MB-435 melanoma 106% | SW-620 colon 101% | MCF7 breast 90.7% | HCT-116 colon 102% | HCC-2998 colon 105% | KM12 colon 102%

N#Cc1ccc(OC(=O)Nc2c(Cl)cc(Cl)cc2Cl)cc1
inactive: T-47D breast 91.6% | BT-549 breast 113% | MDA-MB-435 melanoma 96.4% | SW-620 colon 118% | MCF7 breast 100% | HCT-116 colon 101% | HCC-2998 colon 110% | KM12 colon 107%

OCc1cccnc1
inactive: T-47D breast 106% | BT-549 breast 106% | MDA-MB-435 melanoma 97.2% | SW-620 colon 102% | MCF7 breast 94% | HCT-116 colon 107% | KM12 colon 105%

C=C(C)[C@@H]1CC[C@]2(CO)CC[C@]3(C)[C@H](CC[C@@H]4[C@@]5(C)CC[C@H](O)C(C)(C)[C@@H]5CC[C@]43C)[C@@H]12
active: HCT-116 colon 1.87%
inactive: T-47D breast 32.2% | BT-549 breast 49.3% | MDA-MB-435 melanoma 77.9% | SW-620 colon 54.6% | MCF7 breast 42.9% | KM12 colon 49.1%

C/C=C/C1OCC(CC)C(CCC)O1 (stereo not given)
inactive: T-47D breast 107% | BT-549 breast 108% | MDA-MB-435 melanoma 107% | SW-620 colon 105% | MCF7 breast 95.8% | HCT-116 colon 103% | HCC-2998 colon 124% | KM12 colon 102%

CCC(=O)C1C(=O)c2ccccc2C1=O
inactive: T-47D breast 113% | BT-549 breast 103% | MDA-MB-435 melanoma 104% | SW-620 colon 113% | MCF7 breast 105% | HCT-116 colon 107% | KM12 colon 105%

CC(=O)N(CCCCCCN(C(C)=O)C(C)=O)C(C)=O
inactive: T-47D breast 101% [100 µM] | BT-549 breast 98.4% [100 µM] | MDA-MB-435 melanoma 98.5% [100 µM] | SW-620 colon 108% [100 µM] | MCF7 breast 87.8% [100 µM] | HCT-116 colon 101% [100 µM] | KM12 colon 99.2% [100 µM]

CCC1CCC(C)NC1 (stereo not given)
inactive: T-47D breast 106% | BT-549 breast 101% | MDA-MB-435 melanoma 104% | SW-620 colon 96.9% | MCF7 breast 95% | HCT-116 colon 98.8% | KM12 colon 97.6%

Cc1ccc(NCN2C(=O)c3ccccc3C2=O)c(C)n1
inactive: T-47D breast 119% | BT-549 breast 108% | MDA-MB-435 melanoma 105% | SW-620 colon 108% | MCF7 breast 112% | HCT-116 colon 101% | KM12 colon 99.5%

CC(c1ccccc1)N1C(=O)CSC1=S (stereo not given)
inactive: T-47D breast 63.4% | BT-549 breast 32.9% | SW-620 colon 17.6%
active: MDA-MB-435 melanoma -8.13% | MCF7 breast 6.61% | HCT-116 colon 5.85% | KM12 colon -38.3%

CC(=O)c1cccc(O)c1
inactive: T-47D breast 103% | BT-549 breast 113% | MDA-MB-435 melanoma 107% | SW-620 colon 101% | MCF7 breast 94.3% | HCT-116 colon 99.9% | KM12 colon 103%

COc1c(CNC(=O)CCl)cc2[nH]c(C)cc2c1CNC(=O)CCl
inactive: T-47D breast 59.2% | BT-549 breast 58.9% | MDA-MB-435 melanoma 50.4% | SW-620 colon 55.1% | MCF7 breast 36% | HCT-116 colon 41.7% | KM12 colon 59.2%

Nc1ccccc1SC1CC(=O)N(c2ccc(Cl)c(Cl)c2)C1=O (stereo not given)
inactive: T-47D breast 74.8% | BT-549 breast 124% | MDA-MB-435 melanoma 101% | SW-620 colon 98.8% | MCF7 breast 112% | HCT-116 colon 87.4% | KM12 colon 100%

Cc1ccc(/C=N/NC(N)=S)s1
inactive: T-47D breast 100% | BT-549 breast 113% | MDA-MB-435 melanoma 106% | SW-620 colon 107% | MCF7 breast 100% | HCT-116 colon 99.5% | KM12 colon 107%

CC(C)(C)CC1(C)NC(=O)NC1=O (stereo not given)
inactive: T-47D breast 108% | BT-549 breast 119% | MDA-MB-435 melanoma 114% | SW-620 colon 103% | MCF7 breast 100% | HCT-116 colon 101% | KM12 colon 106%

C(=C\c1ccncc1)/c1ccncc1
inactive: T-47D breast 129% | BT-549 breast 91.2% | MDA-MB-435 melanoma 110% | SW-620 colon 104% | MCF7 breast 128% | HCT-116 colon 115% | KM12 colon 112%

COc1cc(OC)c(NC(=O)C(Sc2nc(C)cc(C)c2C#N)c2ccccc2)cc1Cl (stereo not given)
inactive: T-47D breast 95.9% | BT-549 breast 81.7% | MDA-MB-435 melanoma 105% | SW-620 colon 107% | MCF7 breast 95.5% | HCT-116 colon 86.7% | KM12 colon 96.4%

COc1cccc(C(=O)NNC(=O)c2cccc3ccccc23)c1
inactive: T-47D breast 95.4% | BT-549 breast 110% | MDA-MB-435 melanoma 113% | SW-620 colon 107% | MCF7 breast 109% | HCT-116 colon 108% | KM12 colon 115%

CC(=O)N=c1ccc2nc3c(cc(N)c4ccccc43)oc-2c1
inactive: BT-549 breast 10.4%
active: T-47D breast -57.8% | MDA-MB-435 melanoma -82.3% | SW-620 colon -88.7% | MCF7 breast -74.9% | HCT-116 colon -45.2% | KM12 colon -59.9%
